# Measured values: paper PMC7862700, “An all-to-all approach to the identification of sequence-specific readers for epigenetic DNA modifications on cytosine”
# Experiments:
# Experiment in all cases: DAPPL (digital affinity profiling via proximity ligation, sequencing); 10 mM Tris-HCl pH 7.5, 50 mM NaCl, 1 mM DTT, 4% glycerol, room temperature, 30 min; GST-TFs on glutathione beads, 16-mer random dsDNA library, 0.1% formaldehyde crosslink after washing; high values mean tight binding
# FLI1 = biological target: T1, FLI1 (Homo sapiens, UniProt Q01543 1-452); conditions: protein: recombinant; tags: N-terminal GST; dsDNA, one strand shown
# T1 sequence: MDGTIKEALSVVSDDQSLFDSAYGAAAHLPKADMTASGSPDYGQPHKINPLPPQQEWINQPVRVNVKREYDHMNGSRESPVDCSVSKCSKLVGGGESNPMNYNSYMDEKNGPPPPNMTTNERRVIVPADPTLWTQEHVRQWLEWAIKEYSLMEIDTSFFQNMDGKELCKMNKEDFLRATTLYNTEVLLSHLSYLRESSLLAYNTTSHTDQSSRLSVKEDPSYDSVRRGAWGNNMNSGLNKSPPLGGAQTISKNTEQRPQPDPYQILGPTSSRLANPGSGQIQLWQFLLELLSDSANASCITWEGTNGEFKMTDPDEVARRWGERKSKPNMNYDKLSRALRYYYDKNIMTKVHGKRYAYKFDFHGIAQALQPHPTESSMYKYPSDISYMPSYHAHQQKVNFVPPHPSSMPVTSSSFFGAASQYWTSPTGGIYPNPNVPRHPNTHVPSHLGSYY
# Method in brief: (§1)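 Beads coated with glutathione captured GST-fused human transcription factors that had been expressed in yeast, and the factors were then given DNA barcodes and pooled with a tag-only sample. The pools were incubated with 200 nmole of a random double-stranded 16-mer DNA library in Tris/NaCl/DTT/glycerol buffer for 30 min at room temperature, washed, crosslinked with 0.1% formaldehyde and proximity-ligated with BsaI/T4 ligase at 37 °C for 1 h. PCR amplification and Illumina NextSeq500 sequencing came last. Binding signal is each hexamer's read frequency for a factor divided by its frequency for the tag-only sample.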
# ELK1 = biological target: T2, ELK1 (Homo sapiens, UniProt P19419 1-428); conditions: protein: recombinant; tags: N-terminal GST; dsDNA, one strand shown
# T2 sequence: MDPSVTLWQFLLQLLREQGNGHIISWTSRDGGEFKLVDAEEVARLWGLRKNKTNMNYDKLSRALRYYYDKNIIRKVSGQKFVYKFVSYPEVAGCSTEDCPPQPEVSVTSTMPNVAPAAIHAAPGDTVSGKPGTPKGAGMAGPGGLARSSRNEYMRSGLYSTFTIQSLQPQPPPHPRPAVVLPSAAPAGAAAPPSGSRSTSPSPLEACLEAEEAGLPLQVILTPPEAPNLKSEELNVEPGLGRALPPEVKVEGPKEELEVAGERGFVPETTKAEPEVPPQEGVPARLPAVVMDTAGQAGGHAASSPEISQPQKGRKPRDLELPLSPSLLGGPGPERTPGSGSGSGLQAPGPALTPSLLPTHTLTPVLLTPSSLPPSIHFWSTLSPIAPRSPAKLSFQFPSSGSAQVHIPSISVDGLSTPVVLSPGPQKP
# Method in brief: as §1
# GABPA = biological target: T3, GABPA (Homo sapiens, UniProt Q06546 1-454); conditions: protein: recombinant; tags: N-terminal GST; dsDNA, one strand shown
# T3 sequence: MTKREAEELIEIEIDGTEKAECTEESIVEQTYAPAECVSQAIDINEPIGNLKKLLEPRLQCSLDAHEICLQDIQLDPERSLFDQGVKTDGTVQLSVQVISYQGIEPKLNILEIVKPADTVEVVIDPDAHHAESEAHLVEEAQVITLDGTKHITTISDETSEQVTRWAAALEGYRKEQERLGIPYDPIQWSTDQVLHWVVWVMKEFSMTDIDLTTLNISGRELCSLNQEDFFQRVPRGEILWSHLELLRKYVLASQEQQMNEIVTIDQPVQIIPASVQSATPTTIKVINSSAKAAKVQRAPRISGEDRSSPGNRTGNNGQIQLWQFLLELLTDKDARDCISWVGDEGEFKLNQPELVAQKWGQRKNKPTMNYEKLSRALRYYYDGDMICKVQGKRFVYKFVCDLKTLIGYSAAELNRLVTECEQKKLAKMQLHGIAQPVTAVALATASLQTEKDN
# Method in brief: as §1
# ERG = biological target: T4, ERG (Homo sapiens, UniProt P11308 1-479); conditions: protein: recombinant; tags: N-terminal GST; dsDNA, one strand shown
# T4 sequence: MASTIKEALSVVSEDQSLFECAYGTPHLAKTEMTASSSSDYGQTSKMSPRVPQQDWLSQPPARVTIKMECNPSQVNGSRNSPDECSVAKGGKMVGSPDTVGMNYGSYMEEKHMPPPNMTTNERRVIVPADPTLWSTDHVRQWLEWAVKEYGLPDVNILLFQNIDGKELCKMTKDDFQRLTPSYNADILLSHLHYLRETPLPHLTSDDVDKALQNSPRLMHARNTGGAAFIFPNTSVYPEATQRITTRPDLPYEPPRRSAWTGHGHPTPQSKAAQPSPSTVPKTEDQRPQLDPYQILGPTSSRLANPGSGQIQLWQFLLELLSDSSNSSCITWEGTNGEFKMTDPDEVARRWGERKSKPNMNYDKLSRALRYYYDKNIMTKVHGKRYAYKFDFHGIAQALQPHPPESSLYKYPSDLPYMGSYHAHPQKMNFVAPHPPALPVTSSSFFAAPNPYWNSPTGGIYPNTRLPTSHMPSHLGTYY
# Method in brief: as §1
# ELF1 = ELF1 (Homo sapiens, UniProt P32519 1-619); conditions: protein: recombinant; tags: N-terminal GST; dsDNA, one strand shown
# Chain of ELF1 (P32519 whole entry): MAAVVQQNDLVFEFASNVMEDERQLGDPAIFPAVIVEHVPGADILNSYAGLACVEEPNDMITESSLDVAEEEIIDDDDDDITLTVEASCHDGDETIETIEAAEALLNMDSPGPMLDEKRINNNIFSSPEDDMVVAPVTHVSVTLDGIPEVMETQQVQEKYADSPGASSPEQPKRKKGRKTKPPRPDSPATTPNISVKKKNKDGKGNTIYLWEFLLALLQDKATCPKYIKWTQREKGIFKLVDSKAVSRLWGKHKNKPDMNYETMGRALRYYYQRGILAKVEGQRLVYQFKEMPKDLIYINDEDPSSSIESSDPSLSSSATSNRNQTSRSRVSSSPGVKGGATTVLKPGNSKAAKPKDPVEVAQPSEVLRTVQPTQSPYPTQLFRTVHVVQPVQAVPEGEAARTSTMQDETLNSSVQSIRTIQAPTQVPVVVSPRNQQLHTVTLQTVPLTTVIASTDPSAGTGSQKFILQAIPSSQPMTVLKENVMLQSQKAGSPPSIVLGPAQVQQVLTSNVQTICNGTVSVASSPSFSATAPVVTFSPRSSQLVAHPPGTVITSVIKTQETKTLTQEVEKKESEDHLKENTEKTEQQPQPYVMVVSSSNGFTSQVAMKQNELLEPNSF
# Method in brief: as §1
# EHF = biological target: T5, EHF (Homo sapiens, UniProt Q9NZC4 1-300); conditions: protein: recombinant; tags: N-terminal GST; dsDNA, one strand shown
# T5 sequence: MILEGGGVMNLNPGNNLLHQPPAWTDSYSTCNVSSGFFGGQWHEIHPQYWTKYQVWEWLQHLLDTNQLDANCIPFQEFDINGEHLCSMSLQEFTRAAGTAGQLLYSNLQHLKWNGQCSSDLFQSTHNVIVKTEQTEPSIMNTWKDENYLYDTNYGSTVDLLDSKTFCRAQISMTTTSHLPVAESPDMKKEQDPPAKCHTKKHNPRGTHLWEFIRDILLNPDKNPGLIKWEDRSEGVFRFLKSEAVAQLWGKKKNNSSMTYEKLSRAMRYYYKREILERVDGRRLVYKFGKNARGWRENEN
# Method in brief: as §1
# SPI1 = SPI1 (Homo sapiens, UniProt P17947 1-270); conditions: protein: recombinant; tags: N-terminal GST; dsDNA, one strand shown
# Method in brief: as §1
# SPIB = SPIB (Homo sapiens, UniProt Q01892 1-262); conditions: protein: recombinant; tags: N-terminal GST; dsDNA, one strand shown
# Chain of SPIB (Q01892 whole entry): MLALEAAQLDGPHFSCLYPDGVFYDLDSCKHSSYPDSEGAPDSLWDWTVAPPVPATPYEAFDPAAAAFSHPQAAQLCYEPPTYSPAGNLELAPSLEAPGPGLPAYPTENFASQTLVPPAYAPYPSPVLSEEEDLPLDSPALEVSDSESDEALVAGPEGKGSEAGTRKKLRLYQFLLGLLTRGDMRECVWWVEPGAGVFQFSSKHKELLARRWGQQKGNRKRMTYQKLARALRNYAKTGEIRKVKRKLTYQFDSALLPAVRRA
# Method in brief: as §1
# ELK3 = biological target: T6, ELK3 (Homo sapiens, UniProt P41970 1-407); conditions: protein: recombinant; tags: N-terminal GST; dsDNA, one strand shown
# T6 sequence: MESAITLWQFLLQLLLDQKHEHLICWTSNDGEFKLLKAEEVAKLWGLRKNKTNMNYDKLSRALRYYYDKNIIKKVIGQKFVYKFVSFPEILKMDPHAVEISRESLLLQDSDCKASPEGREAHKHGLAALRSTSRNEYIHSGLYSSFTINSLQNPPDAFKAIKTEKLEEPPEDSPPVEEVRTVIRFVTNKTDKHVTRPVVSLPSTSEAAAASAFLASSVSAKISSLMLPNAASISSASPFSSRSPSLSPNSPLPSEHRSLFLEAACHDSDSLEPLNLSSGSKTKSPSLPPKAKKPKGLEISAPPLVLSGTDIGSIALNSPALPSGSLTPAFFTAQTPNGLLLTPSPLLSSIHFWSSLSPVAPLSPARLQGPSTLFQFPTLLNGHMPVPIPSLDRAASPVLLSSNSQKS
# Method in brief: as §1
# FEV = biological target: T7, FEV (Homo sapiens, UniProt Q99581 1-238); conditions: protein: recombinant; tags: N-terminal GST; dsDNA, one strand shown
# T7 sequence: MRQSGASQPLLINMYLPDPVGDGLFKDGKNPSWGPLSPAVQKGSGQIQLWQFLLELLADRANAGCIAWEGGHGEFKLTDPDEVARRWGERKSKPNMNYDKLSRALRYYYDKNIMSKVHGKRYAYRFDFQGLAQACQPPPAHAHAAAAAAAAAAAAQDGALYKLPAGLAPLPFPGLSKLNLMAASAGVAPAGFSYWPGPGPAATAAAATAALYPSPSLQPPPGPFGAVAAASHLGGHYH
# Method in brief: as §1
# ETV5 = ETV5 (Homo sapiens, UniProt P41161 1-510); conditions: protein: recombinant; tags: N-terminal GST; dsDNA, one strand shown
# Chain of ETV5 (P41161 whole entry): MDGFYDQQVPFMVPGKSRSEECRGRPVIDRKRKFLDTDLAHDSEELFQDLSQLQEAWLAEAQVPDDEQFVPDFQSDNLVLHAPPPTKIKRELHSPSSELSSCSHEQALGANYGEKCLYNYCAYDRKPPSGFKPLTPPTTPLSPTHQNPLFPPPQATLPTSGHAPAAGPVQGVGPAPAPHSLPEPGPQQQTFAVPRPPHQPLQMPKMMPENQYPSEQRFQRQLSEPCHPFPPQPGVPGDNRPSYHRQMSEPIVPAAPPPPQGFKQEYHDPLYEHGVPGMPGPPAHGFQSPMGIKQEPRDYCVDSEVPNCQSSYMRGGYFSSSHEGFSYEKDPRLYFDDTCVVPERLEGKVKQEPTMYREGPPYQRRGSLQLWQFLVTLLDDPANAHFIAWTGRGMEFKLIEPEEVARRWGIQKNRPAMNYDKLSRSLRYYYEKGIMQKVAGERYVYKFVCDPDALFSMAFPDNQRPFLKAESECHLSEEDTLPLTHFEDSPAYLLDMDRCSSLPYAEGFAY
# Method in brief: as §1
# HSF1 = HSF1 (Homo sapiens, UniProt Q00613 1-529); conditions: protein: recombinant; tags: N-terminal GST; chain copies: 3; dsDNA, one strand shown
# Chain of HSF1 (Q00613 whole entry): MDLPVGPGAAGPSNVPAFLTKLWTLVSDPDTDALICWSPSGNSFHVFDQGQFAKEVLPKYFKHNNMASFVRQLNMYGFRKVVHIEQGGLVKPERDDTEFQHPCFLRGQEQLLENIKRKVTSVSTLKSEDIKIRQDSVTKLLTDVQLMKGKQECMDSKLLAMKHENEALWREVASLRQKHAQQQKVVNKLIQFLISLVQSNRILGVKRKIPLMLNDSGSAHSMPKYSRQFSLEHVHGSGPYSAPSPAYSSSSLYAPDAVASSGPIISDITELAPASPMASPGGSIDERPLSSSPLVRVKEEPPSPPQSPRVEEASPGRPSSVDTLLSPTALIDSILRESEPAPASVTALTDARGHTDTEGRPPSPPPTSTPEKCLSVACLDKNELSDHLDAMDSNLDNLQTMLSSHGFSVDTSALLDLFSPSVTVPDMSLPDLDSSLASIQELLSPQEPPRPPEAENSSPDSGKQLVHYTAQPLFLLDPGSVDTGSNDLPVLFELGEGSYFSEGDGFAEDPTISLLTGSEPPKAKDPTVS
# Method in brief: as §1
# SPIC = biological target: T8, SPIC (Homo sapiens, UniProt Q8N5J4 1-248); conditions: protein: recombinant; tags: N-terminal GST; dsDNA, one strand shown
# T8 sequence: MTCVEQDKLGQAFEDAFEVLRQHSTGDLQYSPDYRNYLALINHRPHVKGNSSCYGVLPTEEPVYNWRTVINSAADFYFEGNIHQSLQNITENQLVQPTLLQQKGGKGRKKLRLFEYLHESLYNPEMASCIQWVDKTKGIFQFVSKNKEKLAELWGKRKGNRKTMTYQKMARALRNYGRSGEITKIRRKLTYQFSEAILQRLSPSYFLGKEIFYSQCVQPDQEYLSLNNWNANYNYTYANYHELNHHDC
# Method in brief: as §1
# ELF4 = ELF4 (Homo sapiens, UniProt Q99607 1-663); conditions: protein: recombinant; tags: N-terminal GST; dsDNA, one strand shown
# Chain of ELF4 (Q99607 whole entry): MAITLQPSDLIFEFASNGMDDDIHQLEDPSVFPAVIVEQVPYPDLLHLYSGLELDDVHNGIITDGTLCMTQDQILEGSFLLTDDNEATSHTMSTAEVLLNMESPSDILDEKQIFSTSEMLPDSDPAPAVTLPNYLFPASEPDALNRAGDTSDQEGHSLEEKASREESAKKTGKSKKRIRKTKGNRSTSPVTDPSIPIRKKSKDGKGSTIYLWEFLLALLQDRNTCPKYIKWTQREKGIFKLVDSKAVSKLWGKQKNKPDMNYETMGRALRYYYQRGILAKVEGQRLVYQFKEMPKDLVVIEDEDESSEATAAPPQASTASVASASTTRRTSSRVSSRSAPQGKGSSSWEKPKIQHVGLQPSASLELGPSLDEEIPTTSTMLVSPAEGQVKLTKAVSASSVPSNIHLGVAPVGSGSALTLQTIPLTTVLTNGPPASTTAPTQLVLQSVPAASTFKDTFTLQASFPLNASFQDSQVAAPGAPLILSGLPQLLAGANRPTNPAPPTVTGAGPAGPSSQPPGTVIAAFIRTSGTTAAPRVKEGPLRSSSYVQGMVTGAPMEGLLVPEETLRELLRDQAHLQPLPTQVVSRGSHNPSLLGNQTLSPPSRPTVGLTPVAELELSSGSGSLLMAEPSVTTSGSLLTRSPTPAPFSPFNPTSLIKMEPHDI
# Method in brief: as §1
# ELK4 = biological target: T9, ELK4 (Homo sapiens, UniProt P28324-2 1-405); conditions: protein: recombinant; tags: N-terminal GST; dsDNA, one strand shown
# T9 sequence: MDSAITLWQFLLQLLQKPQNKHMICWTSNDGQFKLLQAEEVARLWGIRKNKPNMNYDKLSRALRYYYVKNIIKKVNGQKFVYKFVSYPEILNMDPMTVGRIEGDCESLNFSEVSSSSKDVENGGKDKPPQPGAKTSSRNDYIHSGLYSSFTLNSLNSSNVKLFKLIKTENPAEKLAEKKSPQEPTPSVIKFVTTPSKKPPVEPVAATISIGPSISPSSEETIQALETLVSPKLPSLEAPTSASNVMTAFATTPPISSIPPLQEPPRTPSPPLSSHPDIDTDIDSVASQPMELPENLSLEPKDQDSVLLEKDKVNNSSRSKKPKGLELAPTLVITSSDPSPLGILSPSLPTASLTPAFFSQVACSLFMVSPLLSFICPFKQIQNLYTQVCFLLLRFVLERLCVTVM
# Method in brief: as §1
# ETV2 = biological target: T10, ETV2 (Homo sapiens, UniProt O00321 1-342); conditions: protein: recombinant; tags: N-terminal GST; dsDNA, one strand shown
# T10 sequence: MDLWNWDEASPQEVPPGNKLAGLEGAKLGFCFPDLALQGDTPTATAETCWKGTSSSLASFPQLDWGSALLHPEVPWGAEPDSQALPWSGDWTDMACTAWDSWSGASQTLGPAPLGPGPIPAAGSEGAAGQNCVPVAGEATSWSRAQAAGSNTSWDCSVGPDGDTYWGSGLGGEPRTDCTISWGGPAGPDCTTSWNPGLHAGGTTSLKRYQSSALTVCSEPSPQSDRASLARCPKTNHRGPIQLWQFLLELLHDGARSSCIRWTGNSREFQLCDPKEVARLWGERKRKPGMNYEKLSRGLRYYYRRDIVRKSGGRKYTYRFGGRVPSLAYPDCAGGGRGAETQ
# Method in brief: as §1
# ELF3 = biological target: T11, ELF3 (Homo sapiens, UniProt P78545 1-371); conditions: protein: recombinant; tags: N-terminal GST; dsDNA, one strand shown
# T11 sequence: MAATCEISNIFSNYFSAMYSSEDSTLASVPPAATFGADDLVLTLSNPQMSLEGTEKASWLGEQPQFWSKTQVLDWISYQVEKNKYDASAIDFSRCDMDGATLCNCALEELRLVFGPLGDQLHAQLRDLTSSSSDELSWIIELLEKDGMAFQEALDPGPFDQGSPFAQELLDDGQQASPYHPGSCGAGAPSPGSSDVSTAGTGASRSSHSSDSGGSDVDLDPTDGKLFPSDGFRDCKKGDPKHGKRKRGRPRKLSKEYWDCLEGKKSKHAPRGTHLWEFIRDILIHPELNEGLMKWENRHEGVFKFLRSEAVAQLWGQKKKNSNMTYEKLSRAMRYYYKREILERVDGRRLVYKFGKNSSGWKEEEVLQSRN
# Method in brief: as §1
# CRX = CRX (Homo sapiens, UniProt O43186 1-299); conditions: protein: recombinant; tags: N-terminal GST; dsDNA, one strand shown
# Chain of CRX (O43186 whole entry): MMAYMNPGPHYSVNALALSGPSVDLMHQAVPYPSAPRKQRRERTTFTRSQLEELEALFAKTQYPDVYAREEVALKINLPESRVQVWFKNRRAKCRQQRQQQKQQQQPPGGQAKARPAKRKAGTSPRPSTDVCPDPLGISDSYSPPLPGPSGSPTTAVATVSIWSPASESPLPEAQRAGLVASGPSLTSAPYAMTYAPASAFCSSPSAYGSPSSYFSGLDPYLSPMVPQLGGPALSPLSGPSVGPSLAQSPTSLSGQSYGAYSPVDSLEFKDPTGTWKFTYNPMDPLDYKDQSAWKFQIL
# Method in brief: as §1
# ETV1 = ETV1 (Homo sapiens, UniProt P50549 1-477); conditions: protein: recombinant; tags: N-terminal GST; dsDNA, one strand shown
# Chain of ETV1 (P50549 whole entry): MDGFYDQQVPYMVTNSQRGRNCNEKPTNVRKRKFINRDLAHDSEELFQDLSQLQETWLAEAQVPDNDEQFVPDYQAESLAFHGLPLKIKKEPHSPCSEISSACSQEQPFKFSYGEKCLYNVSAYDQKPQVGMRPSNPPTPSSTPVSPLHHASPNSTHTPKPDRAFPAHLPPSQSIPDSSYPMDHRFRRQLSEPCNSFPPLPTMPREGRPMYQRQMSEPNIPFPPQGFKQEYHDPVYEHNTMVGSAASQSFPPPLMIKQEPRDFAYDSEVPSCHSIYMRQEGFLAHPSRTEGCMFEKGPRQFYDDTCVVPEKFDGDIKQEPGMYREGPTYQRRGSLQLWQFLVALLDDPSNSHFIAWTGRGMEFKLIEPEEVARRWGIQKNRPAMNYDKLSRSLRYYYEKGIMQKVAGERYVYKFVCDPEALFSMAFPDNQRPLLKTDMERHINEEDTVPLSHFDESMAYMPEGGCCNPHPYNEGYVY
# Method in brief: as §1
sequence,measurement,setting,value
ATCTAT,binding signal,FLI1,"1.15 fold enrichment (6-mer frequency, TF over GST control)"
same,binding signal,ELK1,"1.14 fold enrichment (6-mer frequency, TF over GST control)"
same,binding signal,GABPA,"1.17 fold enrichment (6-mer frequency, TF over GST control)"
same,binding signal,ERG,"1.09 fold enrichment (6-mer frequency, TF over GST control)"
same,binding signal,ELF1,"1.16 fold enrichment (6-mer frequency, TF over GST control)"
same,binding signal,EHF,"1.12 fold enrichment (6-mer frequency, TF over GST control)"
same,binding signal,SPI1,"1.09 fold enrichment (6-mer frequency, TF over GST control)"
same,binding signal,SPIB,"1.15 fold enrichment (6-mer frequency, TF over GST control)"
same,binding signal,ELK3,"1.13 fold enrichment (6-mer frequency, TF over GST control)"
same,binding signal,FEV,"1.08 fold enrichment (6-mer frequency, TF over GST control)"
same,binding signal,ETV5,"1.15 fold enrichment (6-mer frequency, TF over GST control)"
same,binding signal,HSF1,"1.32 fold enrichment (6-mer frequency, TF over GST control)"
same,binding signal,SPIC,"1.27 fold enrichment (6-mer frequency, TF over GST control)"
same,binding signal,ELF4,"1.21 fold enrichment (6-mer frequency, TF over GST control)"
same,binding signal,ELK4,"1.18 fold enrichment (6-mer frequency, TF over GST control)"
same,binding signal,ETV2,"1.13 fold enrichment (6-mer frequency, TF over GST control)"
same,binding signal,ELF3,"1.23 fold enrichment (6-mer frequency, TF over GST control)"
same,binding signal,CRX,"1.42 fold enrichment (6-mer frequency, TF over GST control)"
same,binding signal,ETV1,"1.16 fold enrichment (6-mer frequency, TF over GST control)"
